Our source for the growth values is PubChem BioAssay (NCI).

Some test systems named below: NCI-H23 lung; NCI-H226 lung; NCI-H322M lung; HOP-62 NSCLC; NCI-H460 lung; HOP-92 NSCLC; A549/ATCC NSCLC; 786-0 renal; COLO 205 colon; DU-145 prostate; K-562 leukemia; MDA-MB-231 breast; RXF 393 renal; SF-268 CNS; SF-295 CNS; SF-539 CNS; UACC-257 melanoma; M14 melanoma; MALME-3M melanoma.
Common to all, as to test: NCI-60 one-dose screen, 48 h (100 = growth as untreated, 0 = no growth, -100 = all killed)
Common to all, as to settings: 10 µM unless noted

About 83,000 compounds went through this panel and 20% of them were active in at least one assay; those are over-represented in the sample as a whole.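 Method: cells in 96-well plates; compound added at one concentration; 48 h incubation; percent growth measured; values under 10 scored active.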 Values without a mark were called inactive. Calls of active or inactive are those of the source.

For `O=[N+]([O-])c1ccc(N=Nc2c(Cl)cc(O)cc2Cl)cc1`, the growth is -23.4% (active) in the assay with NCI-H23 lung; 10.3% in the assay with NCI-H226 lung; -11.9% (active) in the assay on NCI-H322M lung; 4.04% (active) in the assay on HOP-62 NSCLC; -4.31% (active) with NCI-H460 lung; 3.34% (active) in the assay on HOP-92 NSCLC. Further, the growth with A549/ATCC NSCLC was 16.4%; in the assay with 786-0 renal, -20.1% (active); in the assay with COLO 205 colon, 35.2%; in the assay on DU-145 prostate, 11.1%; with K-562 leukemia, 1.93% (active); in the assay on MDA-MB-231 breast, -35.6% (active). Moreover, the growth in the assay with RXF 393 renal was 7.36% (active); in the assay with SF-268 CNS it was -5.79% (active); with SF-295 CNS, -55.6% (active); in the assay with SF-539 CNS, -2.1% (active); with UACC-257 melanoma it was -21.5% (active); with M14 melanoma, -30% (active).

For the compound `CC[C@@H](C)/C=C(C)/C=C/C(=O)c1c(O)c(-c2ccc(O)cc2)cn(OC2CC(=O)CCC(C)OC(=O)CC2O)c1=O` (some centres undefined), the growth with NCI-H23 lung was 26.8%; in the assay on NCI-H226 lung, 15.8%; in the assay on NCI-H322M lung it was 5.13% (active); in the assay with HOP-62 NSCLC it was 7.07% (active); in the assay on NCI-H460 lung, -19.6% (active); in the assay on HOP-92 NSCLC, 57.7%. The growth in the assay on A549/ATCC NSCLC is 17.9%; in the assay with 786-0 renal, -6.82% (active); with COLO 205 colon, 67.8%; in the assay on DU-145 prostate, 4.8% (active); in the assay on K-562 leukemia it was 13.8%; in the assay on MDA-MB-231 breast, 42.6%. Besides, the growth is 33.6% in the assay on RXF 393 renal; -7.36% (active) in the assay on SF-268 CNS; -22% (active) with SF-295 CNS; -4.57% (active) in the assay with SF-539 CNS; -2.46% (active) with UACC-257 melanoma; -13.7% (active) with M14 melanoma.

Consider `COc1ccc(C2CC(c3ccc4c(c3)OCO4)=NN2C=O)cc1` (centres undefined), for which the growth is 100% in the assay with NCI-H23 lung; 87.6% with NCI-H226 lung; 107% in the assay with NCI-H322M lung; 102% in the assay on HOP-62 NSCLC; 102% with NCI-H460 lung; 89.2% in the assay on HOP-92 NSCLC. Moreover, the growth in the assay with A549/ATCC NSCLC is 95.8%; in the assay with 786-0 renal, 89.5%; in the assay with COLO 205 colon, 115%; in the assay on DU-145 prostate it was 107%; in the assay with K-562 leukemia it was 90.3%; in the assay with MDA-MB-231 breast, 84.2%. Also, the growth was 100% in the assay with RXF 393 renal; 108% with SF-268 CNS; 113% with SF-295 CNS; 98.8% in the assay on SF-539 CNS; 110% with UACC-257 melanoma; 102% in the assay with M14 melanoma.

Take `O=C1Nc2ccc(C(=O)O)c(O)c2C1=O`: the growth is 107% with NCI-H23 lung; 104% in the assay on NCI-H226 lung; 105% in the assay on NCI-H322M lung; 97.4% in the assay on HOP-62 NSCLC; 105% with NCI-H460 lung; 97.3% in the assay with HOP-92 NSCLC. In addition, the growth in the assay on A549/ATCC NSCLC was 96.9%; with 786-0 renal it was 109%; in the assay on COLO 205 colon, 104%; with DU-145 prostate, 111%; in the assay on K-562 leukemia, 107%; in the assay with MDA-MB-231 breast, 113%. Further, the growth is 116% in the assay with RXF 393 renal; 104% with SF-268 CNS; 108% in the assay on SF-295 CNS; 94.4% in the assay with SF-539 CNS; 117% in the assay on UACC-257 melanoma; 107% with M14 melanoma.

Turning to `CCOC(=O)CNC(=O)C1(NC(=O)CNC(=O)OCc2ccccc2)CCCC1`, the growth with NCI-H23 lung is 105%; in the assay with NCI-H226 lung it was 115%; with NCI-H322M lung, 109%; in the assay on HOP-62 NSCLC it was 112%; with NCI-H460 lung, 112%; in the assay with HOP-92 NSCLC, 96.2%. Also, the growth in the assay with A549/ATCC NSCLC was 89.8%; in the assay on 786-0 renal it was 94.9%; with COLO 205 colon, 120%; with DU-145 prostate, 121%; in the assay on K-562 leukemia, 103%; with MDA-MB-231 breast, 99.1%. For the same compound, the growth with RXF 393 renal is 135%; in the assay on SF-268 CNS it was 107%; with SF-295 CNS, 126%; in the assay on SF-539 CNS, 92.2%; in the assay on UACC-257 melanoma, 110%; in the assay with M14 melanoma, 110%.

Take `CCOC(=O)Nc1ccc2c3c(cccc13)-c1ccccc1-2`: the growth was 42.8% in the assay with NCI-H23 lung; 63.1% with NCI-H226 lung; 50.6% in the assay on NCI-H322M lung; 45.1% with HOP-62 NSCLC; 19.2% in the assay with NCI-H460 lung; 81.6% with HOP-92 NSCLC. Also, the growth is 47% in the assay with A549/ATCC NSCLC; 44.1% with 786-0 renal; 24.3% with COLO 205 colon; 66.1% with DU-145 prostate; 15.6% in the assay with K-562 leukemia; 35% in the assay on MDA-MB-231 breast. Also, the growth in the assay on RXF 393 renal is 57.9%; in the assay on SF-268 CNS, 52.3%; with SF-295 CNS, 27.2%; in the assay with SF-539 CNS, 21.9%; with UACC-257 melanoma, 59.4%; in the assay with M14 melanoma, 6.41% (active).

As to `O=C(Nc1ccc(Cl)cc1)Nc1nc2ccc(OC(F)(F)F)cc2o1`, the growth with NCI-H23 lung is 68.6%; in the assay with NCI-H226 lung it was 107%; with NCI-H322M lung it was 113%; in the assay on HOP-62 NSCLC, 114%; with NCI-H460 lung, 81.8%; in the assay on HOP-92 NSCLC, 71.9%. Besides, the growth with A549/ATCC NSCLC is 75.1%; in the assay on 786-0 renal, 105%; with COLO 205 colon, 118%; in the assay on K-562 leukemia, 60.7%; in the assay with MALME-3M melanoma, 128%; in the assay with MDA-MB-231 breast, 109%. Also, the growth is 78.9% in the assay with RXF 393 renal; 123% in the assay on SF-268 CNS; 70.1% in the assay on SF-295 CNS; 104% in the assay on SF-539 CNS; 114% in the assay on UACC-257 melanoma.

Regarding `COC(=O)C1(NC(=O)CNC(=O)OCc2ccccc2)CCCC1`, the growth in the assay on NCI-H23 lung was 106%; with NCI-H226 lung it was 99.1%; with NCI-H322M lung, 113%; in the assay with HOP-62 NSCLC, 111%; in the assay with NCI-H460 lung, 111%; with HOP-92 NSCLC it was 85.2%. Besides, the growth with A549/ATCC NSCLC was 95.3%; in the assay with 786-0 renal, 95.3%; with COLO 205 colon it was 125%; in the assay with DU-145 prostate, 114%; with K-562 leukemia, 98.7%; in the assay on MDA-MB-231 breast it was 95.8%. Also, the growth in the assay on RXF 393 renal was 105%; with SF-268 CNS, 114%; in the assay on SF-295 CNS, 117%; in the assay with SF-539 CNS it was 99.4%; with UACC-257 melanoma it was 106%; in the assay on M14 melanoma it was 105%.

As to `c1ccc(-c2oc(-c3ccccc3)c3ccccc23)cc1`, the growth in the assay with NCI-H23 lung is 99.2%; in the assay on NCI-H226 lung, 104%; with NCI-H322M lung it was 118%; with HOP-62 NSCLC, 98.2%; in the assay on NCI-H460 lung, 102%; in the assay on HOP-92 NSCLC, 78.7%. Moreover, the growth with A549/ATCC NSCLC was 99%; in the assay on 786-0 renal, 101%; with COLO 205 colon it was 105%; with DU-145 prostate, 90.3%; in the assay with K-562 leukemia, 86.5%; in the assay with MDA-MB-231 breast, 91%. The growth with RXF 393 renal is 116%; in the assay with SF-268 CNS, 102%; in the assay on SF-295 CNS it was 102%; in the assay on SF-539 CNS, 104%; in the assay on UACC-257 melanoma, 108%; in the assay with M14 melanoma it was 110%.

Regarding `C(=C1c2ccccc2-c2ccccc21)c1ccccn1`, the growth in the assay on NCI-H23 lung is 79.9%; in the assay with NCI-H226 lung, 99.6%; in the assay with NCI-H322M lung, 89.1%; in the assay on HOP-62 NSCLC, 71.7%; with NCI-H460 lung, 83.8%; with HOP-92 NSCLC, 73.4%. For the same compound, the growth in the assay on A549/ATCC NSCLC is 63.7%; with 786-0 renal, 87.2%; with COLO 205 colon, 84.9%; in the assay on DU-145 prostate, 106%; with K-562 leukemia, 19.6%; in the assay on MDA-MB-231 breast, 62.2%. The growth is 80.6% with RXF 393 renal; 82.7% with SF-268 CNS; 71.3% with SF-295 CNS; 72.2% in the assay with SF-539 CNS; 91.1% in the assay on UACC-257 melanoma; 33.4% with M14 melanoma.
